Most compounds without a hit are left out; they make up all but 2.9% or so of the library.
HIF-2a inh: HIF-2a reporter inhibitors, primary screen, luminescence, 786-0 RCC cells; 786-0 RCC cells HIF-2a reporter, luciferase luminescence, overnight; inhibition, % at 18.8 µM; hit rate 0.72% among 360,000;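 active = inhibition of the luminescence signal of 40% or more relative to plate controls, in a single-dose primary screen at 18.75 µM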
KKLEB tox: cytotoxicity in KKLEB CF airway cells, primary screen, cytotoxicity control for CF NF-kB inhibitor project, cell-based, uHTS, fluorescence assay plates; AID 602141, 2011; activity change (cytotoxicity), % at 5 µM; hit rate 0.36% among 360,000; KKLEB CF airway cells viability, ATPlite luminescence, overnight; hits give low values; cells stimulated with P. aeruginosa culture filtrate;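 active = corrected activity change at or below -50% at 5 µM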
CF NFkB inh: inhibitors of PAF-induced NF-kB signaling, primary screen, cell-based, GFP fluorescence, uHTS; KKLEB NF-kB-GFP reporter, GFP fluorescence overnight; inhibition, % at 5 µM; hit rate 0.86% among 360,000;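 active = at least 50% inhibition at 5 µM, scaled per plate between neutral and stimulator controls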;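 also: PAF is a Pseudomonas aeruginosa culture filtrate used as stimulus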
Shn3 inh set2: reduction of Shn3 3'UTR firefly luciferase signal, primary screen, Schnurri-3 inhibitor project, cell-based, Clone20 osteoblasts, set 2. inhibition, % at 12.5 µM. hit rate 0.52% among 360,000. Clone20 osteoblast Shn3 3'UTR firefly luciferase, 24 h;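 active = mean inhibition of at least 75% with every replicate also reaching 75%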
Peg3 prom inh-1: Peg3 promoter-driven luciferase inhibitors, primary screen, cell-based, HeLa, luciferase luminescence. HeLa PEG-Prom luciferase reporter, overnight. inhibition, % at 20 µM. hit rate 1.7% among 360,000. AID 588405, 2011;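 active = inhibition of at least 50% at 20 µM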
LMP1 NFkB inh: EBV LMP1-driven NF-kappaB luciferase reporter inhibitors, primary screen, cell-based, luminescence, single point; LMP1-induced NF-kappaB luciferase reporter cells; inhibition, % at 12.5 µM; hit rate 0.69% among 350,000; AID 504558, 2011; in the data active = inhibition above about 41%
Peg3 prom inh-2: Peg3 promoter reporter inhibitors, retest, confirmation, cell-based, HeLa, luciferase reporter, single concentration | shares compounds with Peg3 prom inh-1 | HeLa PEG-Prom luciferase reporter, luminescence, overnight | inhibition, % at 20 µM | hit rate 84% among 1,300 | AID 602417, 2012;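 active = at 20 µM dose, 40% or more inhibition averaged across four replicates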
CF NFkB inh conf: inhibitors of PAF-induced NF-kB signaling, retest, confirmation, cell-based, GFP fluorescence, single concentration | shares compounds with CF NFkB inh | KKLEB CF airway cells, overnight | inhibition, % at 5 µM | hit rate 64% among 1,300 | AID 602472, 2012; in the data active = inhibition above about 40%;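 also: stimulus PAF is a Pseudomonas aeruginosa filtrate and not platelet activating factor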
Mdm2-MdmX confirm: retested Mdm2-MdmX interaction blockers, confirmation, cell-based, luminescence, single concentration, set 2; shares compounds with HIF-2a inh; SaOS-2 split-luciferase Mdm2/MdmX complementation; inhibition, % at 8 µM; hit rate 99% among 740; AID 504601, 2011;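 active = mean inhibition of the luminescence signal across two replicates at or above 26 percent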
HIF-2a conf: HIF-2a reporter inhibitor retest, confirmation, luminescence, 786-0 RCC cells; HIF-2a luciferase reporter luminescence, overnight; inhibition, % at 18.8 µM; hit rate 56% among 1,800; AID 651580, 2012; shares compounds with HIF-2a inh;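 active = mean inhibition across four replicates of at least 40 percent at the single tested concentration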
HIF-1a counter: HIF-1a luciferase reporter signal reduction – MiaPaCa-2 cells, single concentration, counter-screen for HIF-2a inhibitor project, confirmation. shares compounds with HIF-2a inh. MiaPaCa-2 HIF-1a luciferase reporter, desferoxamine, overnight. inhibition, % at 18.8 µM. hit rate 72% among 1,800. AID 651589, 2012;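 active = mean inhibition of the reporter signal across four replicates at the single tested dose of 50% or more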
Each line names hits and unclear results; the compound was inactive in the other large screens (follow-up assays come after a bar, where shown); ! = not confirmed by another sample.

Cc1nc(Sc2nnnn2C)c2c3c(sc2n1)CCC3	HIF-2a inh 55, CF NFkB inh 52, Peg3 prom inh-1 55, LMP1 NFkB inh 48 | Peg3 prom inh-2 inactive | CF NFkB inh conf inactive | HIF-2a conf inactive | HIF-1a counter inactive
CCOc1cc(/C=N\NC(=O)c2ccc(NC(=O)CC)cc2)ccc1OC(=O)c1ccccc1	CF NFkB inh 51, Shn3 inh set2 95, Peg3 prom inh-1 71 | CF NFkB inh conf inactive
CN1CCN(C(=O)c2ccc(Cc3cn(C)c4ccccc34)nc2)CC1	none (no result: LMP1 NFkB inh)
CCOC(=O)C1=C(CC)Nc2ccccc2N=C1NC(=O)Nc1ccc(Cl)c(Cl)c1	CF NFkB inh 56 | CF NFkB inh conf 101
Cc1ccc2c(c1)c1c3n2CCN(CC(N)=O)C3CCC1 (stereo unspecified)	none
Cn1c(=O)c2c(nc(Oc3ccc4ccccc4c3)n2C)n(C)c1=O	CF NFkB inh 55.4 | CF NFkB inh conf 69.0
CN(C)C(CNC(=O)C1CCN(S(=O)(=O)c2ccccc2)CC1)c1ccccc1 (stereo unspecified)	CF NFkB inh 71 | CF NFkB inh conf inactive
CC(C)N1C(=O)S/C(=C\c2ccc(-c3ccc(Cl)c(C(=O)O)c3)o2)C1=O	none
CCc1cc(OCCOCCN(C)C)ccc1Cl	none
O=c1c(Cl)c(N2CCCCC2)cnn1-c1nc2ccccc2[nH]1	HIF-2a inh 70, KKLEB tox -56, Peg3 prom inh-1 88, LMP1 NFkB inh 78 | Peg3 prom inh-2 67 | HIF-2a conf 79 | HIF-1a counter 86
COc1ccc([N+](=O)[O-])c(C=CC(=O)c2ccccn2)c1	CF NFkB inh 91.2, Peg3 prom inh-1 101.3 | CF NFkB inh conf inactive
O=C1C(Cl)=C(Nc2ccc(O)cc2)C(=O)c2ccccc21	HIF-2a inh 93.9, KKLEB tox -81.6, CF NFkB inh 108.4, Shn3 inh set2 91.8, Peg3 prom inh-1 106.8, LMP1 NFkB inh 61.4 | Peg3 prom inh-2 96.4 | Mdm2-MdmX confirm 103.0
Cc1ccc(C(C(=O)NCC2CCCO2)N(Cc2ccccc2)C(=O)c2ccc(-c3ccccc3)[nH]2)o1 (stereo unspecified)	none
COCCn1c(C)cc(C(=O)CSc2nnc(C)s2)c1C	HIF-2a inh 70, Peg3 prom inh-1 95, LMP1 NFkB inh 74 | Peg3 prom inh-2 74 | HIF-2a conf 84 | HIF-1a counter inactive
Cc1cccc(/C=N/Nc2ccc3ccccc3n2)c1	HIF-2a inh 52, Peg3 prom inh-1 67, LMP1 NFkB inh 74 | Peg3 prom inh-2 70 | HIF-2a conf 88 | HIF-1a counter 90
CCOC(=O)C1(C)CCN1C(=O)c1ccc(OC)c(OC)c1 (stereo unspecified)	none (no result: LMP1 NFkB inh)
O=C(COC(=O)c1ccc(S(=O)(=O)NCc2ccco2)cc1)Nc1ccccc1	none
Cc1cc(C)c2nc(NNC(=O)c3ccc(S(=O)(=O)N4CCCC(C)C4)cc3)sc2c1 (stereo unspecified)	Peg3 prom inh-1 65.8 | Peg3 prom inh-2 74.9 | Mdm2-MdmX confirm 85.7
CCc1ccc(/C=C2\SC(=S)N(CCCC(=O)N3CCN(C)CC3)C2=O)cc1	none
COC(C[C@@H](O)C[C@H](O)COCc1ccccc1)OC	none
O=C(Nc1ccc2c(c1)OCCO2)c1cc(-c2ccccn2)nc2ccc(Br)cc12	CF NFkB inh 61.6 | CF NFkB inh conf 56.4
CC(C)N1CCC(C)(C(=O)Nc2cccc3c2CCCC3)C1 (stereo unspecified)	none (no result: LMP1 NFkB inh)
CC(=O)Nc1cccc(NC(=O)CSc2ncc(C(=O)Nc3ccc(F)cc3)c(=O)n2C)c1	none
O=C(/C=C/c1cccc([N+](=O)[O-])c1)n1cnc2ccccc21	CF NFkB inh 82, Shn3 inh set2 92, Peg3 prom inh-1 100 | CF NFkB inh conf 67
CC(=O)NC(c1cccc(F)c1)c1nc(-c2ccccc2)cs1 (stereo unspecified)	none (no result: LMP1 NFkB inh)
COc1cccc2nc3c(C(=O)NCCN(C)C)cccc3cc12	HIF-2a inh 43, Peg3 prom inh-1 99 | Peg3 prom inh-2 97 | HIF-2a conf inactive | HIF-1a counter 105
O=C(O)c1ccc(N/N=C/c2ccc3nccnc3c2)cc1	HIF-2a inh 91.1, Peg3 prom inh-1 99.0, LMP1 NFkB inh 81.8 | Peg3 prom inh-2 95.5 | HIF-2a conf 95.5 | HIF-1a counter 83.1
O=C(Nc1ccc(N2CCN(C(=O)c3ccccc3F)CC2)cc1)c1cncc(Br)c1	CF NFkB inh 68.9 | CF NFkB inh conf 76.3
O=C(O)c1ccc2c(c1)C(=O)N(c1ccc(Nc3ccccc3)cc1)C2=O	none
COc1cc(CNC(=O)C2CC(O)CN2C(=O)Nc2ccccc2)cc(OC)c1OC (stereo unspecified)	none
CCc1nc2c(OCCC3CCCCC3)cccn2c1N(C=O)Cc1ccc(OC)cc1	none (no result: LMP1 NFkB inh)
C(=N\Nc1nc2ccccc2[nH]1)/c1ccccn1	HIF-2a inh 73, Shn3 inh set2 89, Peg3 prom inh-1 86 | Peg3 prom inh-2 76 | HIF-2a conf inactive | HIF-1a counter inactive
CS(=O)(=O)N(C(=O)NC(=O)NC12CC3CC(CC(C3)C1)C2)C1CCCCC1	none
C=C1C[C@H]2[C@@H]3C=C(C)C4=CC(=O)CC[C@]4(C)[C@H]3CC[C@]2(C)[C@@]1(OC(C)=O)C(C)=O	CF NFkB inh 67.7 | CF NFkB inh conf inactive
CCN(CC(=O)NC1CCS(=O)(=O)C1)S(=O)(=O)c1ccc(Cl)cc1C(F)(F)F (stereo unspecified)	none
COc1ccccc1N(C)S(=O)(=O)c1ccc(C(=O)Nc2ncc(C)s2)cc1	none
Nc1nc(CCl)nc(Nc2cccc3ccccc23)n1	HIF-2a inh 40, KKLEB tox -80, CF NFkB inh 83, Peg3 prom inh-1 64 (no result: LMP1 NFkB inh) | Peg3 prom inh-2 72 | Mdm2-MdmX confirm 102
Cc1cc2c(c(=O)n1Cc1cccnc1)C(Cc1ccccc1)C(C#N)=C(N)O2 (stereo unspecified)	CF NFkB inh 58 | CF NFkB inh conf inactive
CC1CCN(Cc2c(C(=O)N/N=C/c3ccc(C(C)(C)C)cc3)nnn2-c2nonc2N)CC1	CF NFkB inh 52.9, Peg3 prom inh-1 106.1 | CF NFkB inh conf 62.5
